Results on 16 compounds are retold here after ChEMBL document CHEMBL1961873, “Compounds: GSK PKIS; Assays: Nanosyn kinase panel” (2012).

In general, inhibition refers to the relative decrease from the control value, in per cent.
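Note: reported value is the mean inhibition of PIM1.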

For the assay, the target named is Serine/threonine-protein kinase pim-1 (Homo sapiens) (UniProt P11309). The following applies: at 0.1 µM.
Chain of Serine/threonine-protein kinase pim-1 (Homo sapiens) (P11309 whole entry, looked up): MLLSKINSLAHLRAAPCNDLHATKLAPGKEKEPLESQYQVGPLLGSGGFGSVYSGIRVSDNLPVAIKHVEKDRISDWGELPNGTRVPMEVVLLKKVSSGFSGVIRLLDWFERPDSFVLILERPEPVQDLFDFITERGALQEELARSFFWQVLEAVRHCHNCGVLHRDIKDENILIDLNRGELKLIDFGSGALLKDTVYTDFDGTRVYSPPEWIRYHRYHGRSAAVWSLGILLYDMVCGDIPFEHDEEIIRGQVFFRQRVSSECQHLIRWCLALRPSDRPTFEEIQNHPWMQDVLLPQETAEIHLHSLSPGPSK
With `Cc1ccc(Nc2ccnc(Nc3cccc(C(N)=O)c3)n2)cc1O`, the inhibition was determined as 0.14%.

For the compound `CN(c1ccc(NC(=O)Nc2ccc(OC(F)(F)F)cc2)cc1)c1ccnc(Nc2cccc(S(N)(=O)=O)c2)n1`, the inhibition worked out at 0.23%.

On to `CN1CCN(C(=O)c2ccc(NC(=O)Nc3ccc(N(C)c4ccnc(Nc5ccc(CS(C)(=O)=O)cc5)n4)cc3)cc2)CC1`, for which the inhibition is 0.58%.

With `NS(=O)(=O)c1ccc(N/N=C2\C(=O)Nc3ccc(Cl)cc32)cc1`, the inhibition was 1.22%.

With `c1ccc(Nc2ncc(-c3ccccc3)o2)cc1`, the inhibition amounted to 1.47%.

Consider `CS(=O)(=O)CCNCc1nc(-c2ccc3ncnc(Nc4ccc(OCc5cccc(C(F)(F)F)c5)cc4)c3c2)cs1`, for which the inhibition worked out at 0.49%.

For the compound `COC(=O)c1ccc2c(c1)C(=Cc1cc(Br)c(O)c(Br)c1)C(=O)N2`, the inhibition stood at 8.81%.

As for `O=C(Nc1ccc(Oc2ccc3[nH]c(NC(=O)c4ccco4)nc3c2)cc1)Nc1cc(C(F)(F)F)ccc1F`, the inhibition amounted to 0.14%.

In the case of `CC(C)c1ccc(Nc2nccc(-c3cnn4ncccc34)n2)cc1`, the inhibition was -0.71%.

For the compound `CS(=O)(=O)Nc1cccc(-c2ccc3c(NC(=O)C4CC4)n[nH]c3c2)c1`, the inhibition worked out at 0.69%.

Turning to `COC(=O)Nc1nc2cc(Oc3ccc(NC(=O)Nc4cccc(Br)c4)cc3)ccc2[nH]1`, the inhibition is -0.51%.

Take `N#Cc1cccc(Nc2nccc(-c3cnn4ncccc34)n2)c1`: the inhibition was determined as 1.44%.

With `NS(=O)(=O)c1ccc(Nc2cc(-c3cccc(O)c3)n[nH]2)cc1`, the inhibition is -0.06%.

In the case of `CC(C)c1ccc2c(c1)NC(=O)/C2=N/Nc1ccc(S(N)(=O)=O)cc1`, the inhibition turned out to be 0.27%.

For `Cc1cc(O)cc(C)c1/C=C/c1cncc(C(=O)N(C)C)c1`, the inhibition was 1.21%.

Turning to `c1ccc(Cc2nc3ccc(Nc4ncnc5ccccc45)cc3[nH]2)cc1`, the inhibition stood at 0.17%.
